# PubChem BioAssay
# Values joined by “and” are separate entries in the source; they are usually repeats but may differ in a detail not shown here. Identical values can stand only once. Active and inactive are the calls of the source.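 The calls were made as follows, unless noted: active = thallium flux through the channel raised or lowered by more than 3 SD from vehicle-only wells, actives on both sides; inactive = the rest.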
# Key:
# [1] = liver-stage malaria parasite growth inhibition, primary screen, cell-based, HepG2, luciferase luminescence, HepG2 viability (AID 624349; in the data active = parasite load remaining mostly below about 12%, no sharp cut-off; inactive = mostly above about 10%;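 also: 100% = mean of DMSO negative control wells on the same plate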); details: P. berghei liver stage in HepG2, luciferase luminescence, concentration not given here; parasite load remaining: stronger effect = lower value; viability: measured here: HepG2 viability without parasites
# [2] = Cy5 fluorescence interference with SSB-bound oligo, artefact control for HCV NS3 helicase inhibitor project, biochemical, NIH Clinical Collection, E. coli SSB (AID 743268; call rule not given here)
# [3] = system: Hepatitis C virus NS3 helicase; assay: HCV NS3 helicase inhibitors, primary screen, biochemical, fluorescence polarization, NIH Clinical Collection (AID 743270; call rule not given here); details: NS3 helicase binding to Cy5-dT15 DNA, stronger effect = higher value, concentration not given here
# [4] = target: Single-stranded DNA-binding protein (Escherichia coli (strain K12)) (UniProt P0AGE0); assay: E. coli SSB displacement from DNA, counter-screen for HCV NS3 helicase inhibitor project, biochemical, fluorescence polarization, NIH Clinical Collection (AID 743271; in the data active = inhibition above about 28%); details: stronger effect = higher value, concentration not given here
# [5] = fluorescence interference in NS3h assay format, artefact control for HCV NS3 helicase inhibitor project, biochemical, NIH Clinical Collection (AID 743272; call rule not given here;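 also: HCV NS3 helicase with a Cy5 labelled single stranded DNA probe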); details: fluorescence interference counterscreen, stronger effect = lower value
# [6] = modulation of C. elegans fzo-1 (AID 1259413; call rule not given here;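 also: fzo-1 mutant C. elegans worms in liquid wells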); details: C. elegans fzo-1 modulator screen, mean read-out; stronger effect = higher value
# [7] = sensitizers of A549 cells to miR-34 induction, primary screen, imaging, A549 dox-inducible miR-34, nuclei and caspase counts (AID 1347080;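 active = compounds whose cell count with miR-34 switched on is under 0.7 times the count with it off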); details: A549 miR-34 inducible, Hoechst nuclei count, 48 h
# F380Y = assay: modulators of BK channel variants, profiling panel, selectivity assay, cell-based, U2OS BacMam, thallium flux, beta subunits (AID 1259406); details: at 30 µM;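 also: initial slope of Thallos dye fluorescence rise after thallium is added; log ratio against the mean of 0.3% DMSO vehicle wells on the same plate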
# F380Y/beta1 = assay: as above; details: at 30 µM
# F380Y/beta2Delta = assay: as above; details: at 30 µM
# F380Y/beta4 = assay: as above; details: at 30 µM
# [8] = target: Calcium-activated potassium channel subunit alpha-1 (Homo sapiens) + Leucine-rich repeat-containing protein 26 (Homo sapiens) (UniProt Q12791+Q2I0M4); assay: as above; details: F380Y/Slo1WT/gamma1, at 30 µM
# R275C = assay: as above; details: at 30 µM
# R275C/beta1 = assay: as above; details: at 30 µM
# R275C/beta2Delta = assay: as above; details: at 30 µM
# R275C/beta4 = assay: as above; details: at 30 µM
# R275C/Slo1WT/beta2 = assay: as above; details: at 30 µM
# [9] = survival rescue of mitochondrial mutant cells in low glucose, primary screen, MELAS cybrids, Rieske KO mouse fibroblasts, CellTiter-Glo (AID 1508586;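 active = mean z-score across replicates of 1.96 or higher in either the MELAS or the Rieske mutant cell line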;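 also: z relative to plate mean and SD of compound and empty wells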)
# [10] = stronger effect = lower value, cell number ratio, induced over uninduced
# [11] = measured here: relative caspase fold change +Dox/-Dox
# [12] = measured here: total cells with miR-34 induction, stronger effect = lower value
# [13] = measured here: total cells without miR-34 induction
# Calcium-activated potassium channel subunit alpha-1 (Homo sapiens) + Leucine-rich repeat-containing protein 26 (Homo sapiens), sequence (Q2I0M4 whole entry, looked up, one chain of several): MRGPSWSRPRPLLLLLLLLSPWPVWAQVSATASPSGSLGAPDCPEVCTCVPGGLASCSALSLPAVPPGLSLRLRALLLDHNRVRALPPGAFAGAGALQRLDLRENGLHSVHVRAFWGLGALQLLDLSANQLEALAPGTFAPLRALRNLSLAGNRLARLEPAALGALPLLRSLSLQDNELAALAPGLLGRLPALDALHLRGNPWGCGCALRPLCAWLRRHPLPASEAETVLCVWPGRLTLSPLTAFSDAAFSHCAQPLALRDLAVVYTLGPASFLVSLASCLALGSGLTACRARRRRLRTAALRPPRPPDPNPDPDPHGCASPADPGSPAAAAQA
smiles,measurement,setting,value
CC(=O)OCC(=O)C12OC3(CCCC3)OC1CC1C3CCC4=CC(=O)C=CC4(C)C3(F)C(O)CC12C (stereo not given),parasite load remaining,[1],72.8% (inactive)
same,viability,[1],95.1%
same,fluorescence ratio,[2],1.06 (inactive)
same,inhibition,[3],-5% (inactive)
same,inhibition,[4],0.29% (inactive)
same,fluorescence ratio,[5],0.98 (inactive)
same,mean signal,[6],242 (inactive)
same,fold change,[7]; [10],0.97 (inactive)
same,fold change,[7]; [11],1.12
same,cell count,[7]; [12],5910
same,cell count,[7]; [13],6100
same,log fold change Tl+ flux,F380Y,0.16 (active)
same,log fold change Tl+ flux,F380Y/beta1,-0.0293 (inactive)
same,log fold change Tl+ flux,F380Y/beta2Delta,0.0485 (inactive)
same,log fold change Tl+ flux,F380Y/beta4,-0.0119 (inactive)
same,log fold change Tl+ flux,[8],0.0537 (inactive)
same,log fold change Tl+ flux,R275C,-0.00403 (inactive)
same,log fold change Tl+ flux,R275C/beta1,0.0957 (inactive)
same,log fold change Tl+ flux,R275C/beta2Delta,0.0763 (inactive)
same,log fold change Tl+ flux,R275C/beta4,0.0347 (inactive)
same,log fold change Tl+ flux,R275C/Slo1WT/beta2,0.084 (inactive)
CCC(C)n1ncn(-c2ccc(N3CCN(c4ccc(OCC5COC(Cn6cncn6)(c6ccc(Cl)cc6Cl)O5)cc4)CC3)cc2)c1=O (stereo not given),parasite load remaining,[1],26.8% (inactive) and 13.6% (inactive)
same,viability,[1],59.8% and 65%
same,fluorescence ratio,[2],0.99 (inactive)
same,inhibition,[3],2.77% (inactive)
same,inhibition,[4],-1.64% (inactive)
same,fluorescence ratio,[5],1 (inactive)
same,mean signal,[6],270 (inactive)
same,fold change,[7]; [10],0.793 (inactive) and 0.866 (inactive)
same,fold change,[7]; [11],1.39 and 1.62
same,cell count,[7]; [12],5650 and 9680
same,cell count,[7]; [13],7130 and 11200
same,z-score,"[9]; MELAS cybrid survival, CellTiter-Glo 48 h, stronger effect = higher value",-0.416 (inactive) and -0.441 (inactive)
same,z-score,"[9]; Rieske KO mouse fibroblast survival, CellTiter-Glo 72 h",0.947 and 1.02
same,log fold change Tl+ flux,F380Y,0.0299 (inactive)
same,log fold change Tl+ flux,F380Y/beta1,0.0346 (inactive)
same,log fold change Tl+ flux,F380Y/beta2Delta,-0.00576 (inactive)
same,log fold change Tl+ flux,F380Y/beta4,0.0111 (inactive)
same,log fold change Tl+ flux,[8],0.0139 (inactive)
same,log fold change Tl+ flux,R275C,-0.015 (inactive)
same,log fold change Tl+ flux,R275C/beta1,0.0149 (inactive)
same,log fold change Tl+ flux,R275C/beta2Delta,0.0172 (inactive)
same,log fold change Tl+ flux,R275C/beta4,-0.00424 (inactive)
same,log fold change Tl+ flux,R275C/Slo1WT/beta2,0.0617 (inactive)
CC1(C)SC2C(NC(=O)Cc3ccccc3)C(=O)N2C1C(=O)O (stereo not given),parasite load remaining,[1],67.7% (inactive)
same,viability,[1],89.4%
same,fluorescence ratio,[2],1.02 (inactive)
same,inhibition,[3],-1.36% (inactive)
same,inhibition,[4],1.05% (inactive)
same,fluorescence ratio,[5],1 (inactive)
same,mean signal,[6],247 (inactive)
same,fold change,[7]; [10],0.988 (inactive)
same,fold change,[7]; [11],2.34
same,cell count,[7]; [12],10600
same,cell count,[7]; [13],10700
same,log fold change Tl+ flux,F380Y,-0.0498 (inactive)
same,log fold change Tl+ flux,F380Y/beta1,-0.0346 (inactive)
same,log fold change Tl+ flux,F380Y/beta2Delta,-0.00781 (inactive)
same,log fold change Tl+ flux,F380Y/beta4,0.000902 (inactive)
same,log fold change Tl+ flux,[8],0.0267 (inactive)
same,log fold change Tl+ flux,R275C,0.0404 (inactive)
same,log fold change Tl+ flux,R275C/beta1,-0.00964 (inactive)
same,log fold change Tl+ flux,R275C/beta2Delta,0.00389 (inactive)
same,log fold change Tl+ flux,R275C/beta4,-0.0356 (inactive)
same,log fold change Tl+ flux,R275C/Slo1WT/beta2,-0.096 (inactive)
